The record followed here is PubChem BioAssay (NCATS).

SMILES strings stand for the structures. Values joined by “and” are separate entries in the source; they are usually repeats but may differ in a detail not shown here. Equal entries are not always repeated. Inconclusive results are not listed. Values without a mark were called inactive. Active and inactive are the calls of the source. Calls come from the whole dose curve; as a rule, active = well fitted curve in the direction sought with a large enough effect; inconclusive = small, poorly fitted or top-dose-only effect, or another doubt; inactive = no such curve, though single readings can be large; an effect the other way counts as inactive or inconclusive.

One assay relates to CRL-7250. As to the kind of experiment: Cytotoxic Profiling of Annotated Libraries Using Quantitative High-Throughput Screening (AID 1296008). For max response: % is set by controls: 0 for no effect and ±100 for the full control effect. Note: nearly all actives have a fitted effect of over 60% in size. Note: potency is the fitted concentration of half-maximal effect. The conditions noted are these: Five cell lines viability, CellTiter-Glo ATP luminescence, 48-72 h; max response: hits give low values. The essentials:
(§1)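 Cells exposed to compounds for 48 or 72 hr at 37 degrees Celsius. Viability read as ATP-coupled luminescence with CellTiter-Glo after 10 min at room temperature.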

A further assay has as its system HEK293. The description is as above. The settings on record: Five cell lines viability, CellTiter-Glo ATP luminescence, 48-72 h; max response: hits give low values. A digest of the protocol: as §1
Background: Cellular ATP, detected with luciferase, serves as a proxy for viable cell number.

The subject of assay [1] is HaCat. Described as above. The conditions noted are these: Five cell lines viability, CellTiter-Glo ATP luminescence, 48-72 h; max response: hits give low values. The essentials: as §1
The test system of the next assay is KB-3-1. The assay is described as above. The conditions noted are these: Five cell lines viability, CellTiter-Glo ATP luminescence, 48-72 h; max response: hits give low values. A digest of the protocol:
as §1

The subject of assay [2] is NIH3T3. The description is as above. The conditions noted are these: Five cell lines viability, CellTiter-Glo ATP luminescence, 48-72 h; max response: hits give low values. The essentials:
as §1

Assay [3] concerns HACAT. In words: qHTS assay to identify novel small-molecules to repurpose for Merkel cell carcinoma treatment (AID 1296009). Note: nearly all actives have a fitted effect of over 60% in size. The settings on record: MCC and control cell lines, CellTiter-Glo viability, 72 h; at 44.8 µM (top of the series) unless noted. The essentials: (§2)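 Cells were treated for 72 hr at 37 degree celsius with compounds in 8- or 11-point dose response. Viability was read by CellTiter-Glo luminescence, normalized to no-cell (cytotoxicity) and DMSO controls.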
Background: qHTS replaces the single test concentration by a dilution series.

The next assay deals with MCC-13. The description is as above. The settings on record: MCC and control cell lines, CellTiter-Glo viability, 72 h; series mostly up to 46 µM. A digest of the protocol: as §2
The subject of a further assay is MCC-26. The description is as above. The settings on record: MCC and control cell lines, CellTiter-Glo viability, 72 h; series mostly up to 46 µM. The essentials:
as §2

In the next assay the test system is MKL-1. The description is as above. The settings on record: MCC and control cell lines, CellTiter-Glo viability, 72 h; series mostly up to 46 µM. The essentials:
as §2

The subject of another assay is MKL-2. Described as above. The conditions noted are these: MCC and control cell lines, CellTiter-Glo viability, 72 h; series mostly up to 46 µM. The essentials:
as §2

A further assay relates to WaGa. The assay is described as above. The conditions noted are these: MCC and control cell lines, CellTiter-Glo viability, 72 h; series mostly up to 46 µM. A digest of the protocol: as §2
The subject of another assay is HEK293T. The assay is described as above. The conditions noted are these: MCC and control cell lines, CellTiter-Glo viability, 72 h; at 44.8 µM (top of the series). The essentials: as §2
Another assay relates to UISO. The description is as above. The settings on record: MCC and control cell lines, CellTiter-Glo viability, 72 h; series mostly up to 46 µM. A digest of the protocol: as §2
In the next assay the test system is C33A. As to the kind of experiment: Primary qHTS to identify gynecologic anti-cancer compounds using libraries of approved drugs and bioactive compounds (AID 1345084). Note: % is set by controls: 0 for no effect and ±100 for the full control effect; nearly all actives have a fitted effect of over 55% in size. The conditions noted are these: Gynecologic cancer cell panel viability, ATPlite luminescence, 48 h; series mostly up to 57.5 µM. The essentials: (§3)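 Five-point cytotoxicity, 48 h drug exposure at 37 C, 5% CO2, on cells seeded 16 h beforehand. ATP content read by ATPlite luminescence.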

For the next assay, the system named is CAOV3. The assay is described as above. The conditions noted are these: Gynecologic cancer cell panel viability, ATPlite luminescence, 48 h; series mostly up to 57.5 µM. The essentials: as §3
In a further assay the test system is CASKI. The assay is described as above. The conditions noted are these: Gynecologic cancer cell panel viability, ATPlite luminescence, 48 h; series mostly up to 57.5 µM. The essentials:
as §3

For assay [4], the system named is NIH3T3. In words: qHTS assay to identify novel small-molecules to repurpose for Merkel cell carcinoma treatment (AID 1296009). Note: nearly all actives have a fitted effect of over 60% in size. The conditions noted are these: MCC and control cell lines, CellTiter-Glo viability, 72 h; at 44.8 µM (top of the series) unless noted. A digest of the protocol: as §2
Another assay deals with TAB113. As to the kind of experiment: qHTS profiling for inhibitors of Plasmodium falciparum proliferation (AID 504749). Note: nearly all actives have a fitted effect of over 60% in size. Note: potency is the fitted concentration of half-maximal effect. The conditions noted are these: P. falciparum in erythrocytes, SYBR Green DNA, 72 h; series mostly up to 28.7 µM. The essentials: (§4)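 P. falciparum-infected erythrocytes (0.3% parasitemia, 2.5% hematocrit) incubated with compound 72 h at 37 C, 5% CO2. Parasite DNA detected by SYBR Green after lysis, overnight at room temperature; normalised to 0.29 uM artemisinin and DMSO.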

In a further assay the test system is W2. Described as above. The settings on record: P. falciparum in erythrocytes, SYBR Green DNA, 72 h; series mostly up to 28.7 µM. A digest of the protocol: as §4
The subject of another assay is TAB165. Described as above. The settings on record: P. falciparum in erythrocytes, SYBR Green DNA, 72 h; series mostly up to 28.7 µM. A digest of the protocol:
as §4

Turning to `Cc1c[nH]c(C=C2C(=O)Nc3ccccc32)c1CCC(=O)O`, the Potency in the assay with CRL-7250 is 6.62 µM (active); in the assay on HEK293, 3.32 µM (active). Besides, the outcome in the assay on HaCat [1] and with HACAT [3] was inactive. The max response in the assay with KB-3-1 was -13.5%; with NIH3T3 [2], -18.5%. The Potency entry with MCC-13, in the assay with MCC-26, in the assay with MKL-1, in the assay on MKL-2 and with WaGa was “inactive” throughout.
As for `CCn1cc(C(=O)O)c(=O)c2ccc(C)nc21`, the max response in the assay with CRL-7250 is 4.8% and -5.54%; with KB-3-1, -12% and -6.11%; in the assay with NIH3T3 [2], -10.7% and -7.98%. For the same compound, the compound was called inactive in the assay on HEK293, in the assay on HaCat [1], in the assay on HACAT [3] and with HEK293T. The Potency entry with MCC-13, in the assay with MCC-26, with MKL-1, in the assay with MKL-2, in the assay on UISO and in the assay on WaGa was “inactive” throughout. Also, the Potency entry in the assay on C33A, in the assay with CAOV3 and in the assay on CASKI was “inactive” in each case.
With `COc1ccc2c3c1OC1C[C@@H](O)C=C[C@@]31CCN(C)C2` (some centres undefined), the max response in the assay on CRL-7250 is -0.2%; in the assay on HEK293, -3.03%; in the assay with KB-3-1, -3.8%; in the assay on NIH3T3 [2], 1.03%. Also, the compound was called inactive in the assay with HaCat [1] and with HACAT [3]. For the same compound, the Potency result in the assay with MCC-13, in the assay with MCC-26, in the assay on MKL-1, in the assay with MKL-2, in the assay with UISO and in the assay with WaGa was “inactive” each time.
For the compound `CCOC1OC(=O)C[C@H]1NC(=O)[C@@H]1CCCN1C(=O)[C@@H](NC(=O)c1ccc(N)c(Cl)c1)C(C)(C)C` (some centres undefined), the result in the assay on CRL-7250, in the assay on HaCat [1], in the assay with KB-3-1, with NIH3T3 [2], in the assay on HACAT [3] and in the assay with NIH3T3 [4] was inactive. Further, in the assay on HEK293, the max response was -6.79%. The Potency entry in the assay with MCC-13, in the assay on MCC-26, in the assay with MKL-1, with MKL-2 and in the assay on UISO was “inactive” each time.
In the case of `CC=CC(=O)N(CC)c1ccccc1C`, the max response in the assay on CRL-7250 was -6.43%; with KB-3-1, 2.01%; in the assay with NIH3T3 [2], 3.96%. The call in the assay on HEK293, in the assay on HaCat [1], in the assay on HACAT [3] and in the assay with HEK293T was inactive. Moreover, the Potency result in the assay on MCC-13, in the assay with MKL-1, in the assay with MKL-2 and with UISO was “inactive” throughout.
Turning to `Cc1cccc(C)c1OCC(C)N` (centres undefined), the Potency result in the assay on TAB113, with MCC-13, with MCC-26, in the assay on MKL-1, in the assay on MKL-2 and in the assay with UISO was “inactive” each time. Besides, the Potency entry in the assay on WaGa, in the assay on C33A, in the assay on CAOV3 and in the assay on CASKI was “inactive” each time. Also, the Potency in the assay on W2 is 6.01 µM (active). Further, the compound was called inactive in the assay on CRL-7250, in the assay with HEK293, in the assay on HaCat [1], with NIH3T3 [2], with HACAT [3] and in the assay with HEK293T. The result with NIH3T3 [4] was inactive. For the same compound, in the assay with KB-3-1, the max response was 6.51%.
On to `C[N+]1(C)[C@@H]2CC(OC(=O)[C@H](CO)c3ccccc3)C[C@H]1[C@H]1O[C@@H]12` (some centres undefined), for which the figures for the max response in the assay on CRL-7250, in the assay with KB-3-1 and in the assay with NIH3T3 [2] were 4.18%, 2.27% and -3.27%, respectively. Moreover, the result in the assay on HEK293, in the assay on HaCat [1], with HACAT [3] and with HEK293T was inactive. Besides, the Potency entry in the assay on MCC-13, in the assay with MKL-1, with MKL-2, in the assay with UISO and with WaGa was “inactive” each time.
In the case of `CCN(CC)C(=O)c1ccc(O)c(OC)c1`, the Potency entry in the assay with TAB113, with TAB165, in the assay with W2, in the assay on MCC-13, in the assay with MCC-26 and in the assay with MKL-1 was “inactive” in each case. The Potency entry in the assay on MKL-2, with UISO, in the assay with WaGa, with C33A, in the assay on CAOV3 and in the assay with CASKI was “inactive” each time. Besides, the max response in the assay with CRL-7250 is -9.2%; in the assay with HEK293 it was -4.79%; in the assay on KB-3-1, 2.39% and -3.02%; in the assay with NIH3T3 [2], -4.21%. Also, the outcome with HaCat [1] and with HACAT [3] was inactive.
Regarding `NC1CCC(Nc2nc(Nc3ccc(C(=O)N4CCCCC4)cc3)c3ncn(-c4cccc(F)c4)c3n2)CC1` (centres undefined), the call with CRL-7250, in the assay on HEK293, in the assay on HaCat [1], in the assay with HACAT [3] and with HEK293T was inactive. Further, the max response in the assay with KB-3-1 was -2.33%; with NIH3T3 [2] it was 4.66%. The Potency result with MCC-13, with MCC-26, with MKL-1, in the assay with MKL-2, in the assay on UISO and with WaGa was “inactive” throughout.
For the compound `O=C1NC(=O)C(c2ccccc2)(c2ccccc2)N1`, the Potency result with TAB113, with TAB165, in the assay with W2, in the assay with MCC-13, in the assay with MCC-26 and with MKL-1 was “inactive” in each case. Besides, the Potency result with MKL-2, in the assay with UISO, with WaGa, in the assay with C33A, in the assay with CAOV3 and in the assay with CASKI was “inactive” throughout. In the assay with CRL-7250, the call was inactive. Moreover, the max response in the assay on HEK293 is -11.5%; in the assay on HaCat [1], -5.29%; in the assay with KB-3-1 it was 7.95%; with NIH3T3 [2], -3.65%.
`COc1cccc(-c2cc(=O)c3ccccc3o2)c1N`: the max response is -6.48% with CRL-7250, -10.3% in the assay with HEK293, -7.74% in the assay with HaCat [1] and -0.147% in the assay on KB-3-1. Also, the result with NIH3T3 [2] and in the assay on NIH3T3 [4] was inactive. Further, the Potency result in the assay with MCC-13, in the assay with MCC-26, in the assay on MKL-1, in the assay with MKL-2, in the assay on UISO and in the assay on WaGa was “inactive” throughout.
On to `O=C(O)C(O)Cc1ccc(O)c(O)c1` (centres undefined), for which the max response in the assay on CRL-7250 was -24.8%; with HaCat [1], -1.88%; in the assay on KB-3-1 it was 5.06%; in the assay on NIH3T3 [2], -0.893%. In addition, the result with HEK293 and in the assay with HEK293T was inactive. Besides, the Potency entry with MCC-13, in the assay with MCC-26, with MKL-1, in the assay on MKL-2, in the assay with UISO and with WaGa was “inactive” each time.
For the compound `CC(C)NCC(O)COc1cccc2[nH]ccc12` (centres undefined), the max response with CRL-7250 is -21.3% and 3.12%; in the assay with HEK293, -23%; with HaCat [1] it was -22.9% and 1.98%; with KB-3-1 it was 13.5% and 2.02%; in the assay with NIH3T3 [2], -7.28% and 1.44%. The Potency entry in the assay with MCC-13, in the assay with MCC-26, with MKL-1, in the assay with MKL-2, in the assay on UISO and with WaGa was “inactive” in each case. The Potency entry in the assay on C33A, in the assay with CAOV3 and in the assay on CASKI was “inactive” in each case.
